SMILES strings stand for the structures. Values joined by “and” are separate entries in the source; they are usually repeats but may differ in a detail not shown here. Equal entries are not always repeated. Results filed as inconclusive are left out. Active and inactive are the calls of the source. Rule for the calls: active = hit-call score of the fitted dose curve at least 0.9, where 1 is the maximum; inconclusive = response in the unintended direction; inactive = score below 0.9.

Sequence of chimpanzee Androgen Receptor (AR), AR (gene 747460) (O97775 whole entry, looked up): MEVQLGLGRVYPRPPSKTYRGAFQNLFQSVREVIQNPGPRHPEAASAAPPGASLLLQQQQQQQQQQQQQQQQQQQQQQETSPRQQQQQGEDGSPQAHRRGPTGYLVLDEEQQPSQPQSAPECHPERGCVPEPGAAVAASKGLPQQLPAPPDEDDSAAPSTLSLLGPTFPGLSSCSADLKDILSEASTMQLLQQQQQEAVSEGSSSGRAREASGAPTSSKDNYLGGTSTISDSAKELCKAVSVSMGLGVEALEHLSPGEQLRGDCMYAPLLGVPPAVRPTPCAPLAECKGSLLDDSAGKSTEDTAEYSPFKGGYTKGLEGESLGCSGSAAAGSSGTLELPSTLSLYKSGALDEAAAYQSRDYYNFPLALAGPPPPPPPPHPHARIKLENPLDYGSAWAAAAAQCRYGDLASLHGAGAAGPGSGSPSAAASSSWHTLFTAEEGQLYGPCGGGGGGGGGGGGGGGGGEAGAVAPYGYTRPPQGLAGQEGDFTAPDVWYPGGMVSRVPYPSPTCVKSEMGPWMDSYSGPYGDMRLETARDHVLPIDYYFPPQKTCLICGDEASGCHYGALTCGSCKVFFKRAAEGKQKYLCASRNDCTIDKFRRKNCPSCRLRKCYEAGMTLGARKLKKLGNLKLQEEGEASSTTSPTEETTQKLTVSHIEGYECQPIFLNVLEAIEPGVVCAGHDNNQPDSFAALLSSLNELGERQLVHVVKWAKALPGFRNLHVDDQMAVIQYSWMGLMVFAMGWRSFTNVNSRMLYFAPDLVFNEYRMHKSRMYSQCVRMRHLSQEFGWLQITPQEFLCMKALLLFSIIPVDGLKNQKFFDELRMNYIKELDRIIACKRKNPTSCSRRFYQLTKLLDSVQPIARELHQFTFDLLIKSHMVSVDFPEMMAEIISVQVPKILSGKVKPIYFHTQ
Sequence of bovine Estrogen Receptor (ER), ESR1 (gene 407238) (P49884 whole entry, looked up): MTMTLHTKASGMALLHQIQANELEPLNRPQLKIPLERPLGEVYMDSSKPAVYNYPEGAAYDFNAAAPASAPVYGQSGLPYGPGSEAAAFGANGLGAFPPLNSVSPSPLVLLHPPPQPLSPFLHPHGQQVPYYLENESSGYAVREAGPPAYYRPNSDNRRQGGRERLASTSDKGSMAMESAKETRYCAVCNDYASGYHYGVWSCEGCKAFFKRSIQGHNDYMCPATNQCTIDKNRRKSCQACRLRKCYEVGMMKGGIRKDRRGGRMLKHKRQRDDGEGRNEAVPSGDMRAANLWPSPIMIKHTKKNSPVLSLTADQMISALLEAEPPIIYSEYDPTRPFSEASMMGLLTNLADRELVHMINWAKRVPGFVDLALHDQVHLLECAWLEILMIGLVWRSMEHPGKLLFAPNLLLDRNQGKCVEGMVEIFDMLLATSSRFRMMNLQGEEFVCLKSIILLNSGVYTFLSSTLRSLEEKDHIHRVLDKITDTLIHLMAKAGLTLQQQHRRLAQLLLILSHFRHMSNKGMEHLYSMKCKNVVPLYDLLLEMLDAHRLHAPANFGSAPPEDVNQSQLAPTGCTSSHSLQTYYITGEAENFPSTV

The first assay concerns the target bovine Estrogen Receptor (ER), ESR1 (gene 407238) (UniProt P49884). The assay can be described thus: NVS_NR_bER: NovaScreen (NVS) Nuclear Receptor Binding Assay for bovine Estrogen Receptor (ER) (AID 2283345).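 Note: actives lower the bound radioligand count which means they displace the ER ligand.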 A digest of the protocol:
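Cell-free radioligand binding with bovine uterine membrane extracts, read 18 hours after dosing by scintillation counting. Loss of signal versus DMSO baseline indicates displacement. Primary screen run in duplicate at 25 uM, actives followed in concentration series.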
In the case of `OC(c1ccc(Cl)cc1)(c1cncnc1)c1ccccc1Cl` (stereo not drawn), the outcome was inactive.

As for `C=CCC1=C(C)C(OC(=O)C2C(C=C(C)C)C2(C)C)CC1=O` (stereo not drawn), the result was inactive.

Take `C=CC1(C)OC(=O)N(c2cc(Cl)cc(Cl)c2)C1=O` (stereo not drawn): the outcome was inactive.

As to `CCCCOC(=O)c1ccccc1C(=O)OCCCC`, the molecule was called inactive.

`N#Cc1cc(Br)c(O)c(Br)c1`: the call was inactive.

As to `COc1ccc(C(c2ccc(OC)cc2)C(Cl)(Cl)Cl)cc1`, the outcome was inactive.

Regarding `CCCCC(CC)COC(=O)c1ccccc1C(=O)OCC(CC)CCCC` (stereo not drawn), the molecule was called inactive.

The next assay addresses chimpanzee Androgen Receptor (AR), AR (gene 747460) (UniProt O97775). Description: NVS_NR_cAR: NovaScreen (NVS) Nuclear Receptor Binding Assay for chimpanzee Androgen Receptor (AR) (AID 2283346).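 Note: a loss of bound radioligand signal versus DMSO counts as binding.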 The procedure: NVS_NR_cAR is a biochemical, single-readout assay that uses extracted gene-proteins from Sf9/Sf21 in a cell-free assay. Measurements were taken 72 hours after chemical dosing in a 96-well plate.NVS_NR_cAR is one of one assay component(s) measured or calculated from the NVS_NR_cAR assay. It is designed to make measurements of radioligand binding, a form of binding reporter, as detected with scintillation counting signals by Lysate-based radiodetection technology.Data from the assay component NVS_NR_cAR was analyzed into 1 assay endpoint. This assay endpoint, NVS_NR_cAR, was analyzed in the positive analysis fitting direction relative to DMSO as the negative control and baseline of activity. Using a type of binding reporter, loss-of-signal activity can be used to understand changes in the binding as they relate to the gene AR. Furthermore, this assay endpoint can be referred to as a primary readout, because the performed assay has only produced 1 assay endpoint. To generalize the intended target to other relatable targets, this assay endpoint is annotated to the nuclear receptor intended target family, where the subfamily is steroidal.
Binding assays used specific radioligands (tritiated, iodinated) with non-radioactive competitive displacement ligands in agonist or antagonist protocols (as indicated) and various reference compounds and inhibitors to titrate specific binding to receptors and transporters. Most enzyme assays (CYPs, kinases, phosphatases, proteases, HDACs) used recombinant protein and specific substrates (fluorescence mostly, some colorimetric and radioactive) and inhibitors, followed by a biochemical separation of substrate and product. All assays for the biochemical HTS were initially run in duplicate at a single concentration (10 uM for CYP450 assays and 25 uM for all others). […] Each assay was run with positive and negative controls, and concurrent controls on every plate. The follow-up (secondary) screen tested active chemical-pairs in concentration series, as well as a few additional assays not tested in the primary screen, some selected negative inactives, and several cases re-run in the concentration series for confirmatory purposes.
By AC50 is commonly meant the midpoint of the concentration-response curve, whichever way the signal moves. As for `Oc1ccccc1-c1ccccc1`, the AC50 was 11.2 µM (active) and 25.5 µM (active).

Turning to `OC(c1ccc(Cl)cc1)(c1cncnc1)c1ccccc1Cl` (stereo not drawn), the molecule was called inactive.

For `C=CCC1=C(C)C(OC(=O)C2C(C=C(C)C)C2(C)C)CC1=O` (stereo not drawn), the molecule was classed as inactive.

As for `C=CC1(C)OC(=O)N(c2cc(Cl)cc(Cl)c2)C1=O` (stereo not drawn), the result was inactive.

Consider `CCCCOC(=O)c1ccccc1C(=O)OCCCC`, for which the result was inactive.

Turning to `CCCC1COC(Cn2cncn2)(c2ccc(Cl)cc2Cl)O1` (stereo not drawn), the concentration at half-maximal activity (AC50) was 9.99 µM (active).

Source of the values: PubChem BioAssay (EPA / NIEHS).
